# Laboratory results as given in PubChem BioAssay AID1259343 (VanderVen Lab, College of Veterinary Medicine, Cornell …, 2017).
# Hit rate of the full screen: of about 6,200 compounds, about 2,900 (47%) were called active. No stated cut-off is given here; in the data, active means inhibition above about 50%; inactive means the rest. The set was probably picked from earlier hits. Some of the results follow.
# Experiment: Mycobacterium tuberculosis growth inhibition, primary screen (AID 1259343)
# Conditions: inhibition: at 10 µM, stronger effect = higher value; outcome: 10 uM
row,Structure (SMILES),inhibition
1,O=C(Cc1cccc(Cl)c1)N1CCOC(COc2ccc(F)cc2)C1 (stereo not drawn),11.7% (inactive)
2,N#CC(C(=O)C1COc2ccccc2O1)c1nc2ccccc2s1 (stereo not drawn),19% (inactive)
3,CCOc1cccc(OCCCOc2ccc(Cl)cc2C)c1,82.3% (active)
4,O=C(NCCn1nc(-c2cccnc2)ccc1=O)Nc1ccc(C(F)(F)F)cc1,18.6% (inactive)
5,COc1cc(C(CC(=O)c2ccc(Cl)cc2)SCCO)cc(OC)c1OC (stereo not drawn),7.8% (inactive)
6,COc1ccc(OC)c(-c2nc3ccc(Br)cn3c2NC2CCCCC2)c1,10.8% (inactive)
7,CCCc1cc(NC)n2ncc(-c3ccccc3)c2n1,-27.3% (inactive)
8,C=C1C2CC[C@@]3(C)[C@H](c4ccoc4)OC(=O)C[C@]13O[C@H]1CC(O)C(C)(C)C(CC(=O)OC)[C@@]21C (stereo partly drawn),79.9% (active)
9,N#Cc1c(NC(=O)c2ccc([N+](=O)[O-])s2)sc2c1CCCC2,99.4% (active)
10,CCc1cc(=O)[nH]c(-n2nc(C)cc2NC(=O)c2ccco2)n1,100% (active)
11,Cc1oc(-c2ccccc2Cl)cc1CO,35.3% (inactive)
12,Cc1c(C(=O)NC2CCCCC2)oc2ccccc12,90.9% (active)
13,CCc1ccc(CNC(=O)c2ccc(Cl)s2)s1,45% (inactive)
14,O=C(Nc1ccc(C(=O)O)c(O)c1)c1cc(Cl)cc(Cl)c1,25.6% (inactive)
15,Cc1ccccc1OCC(=O)Nc1ccc2c(c1)CCC(=O)N2CCC(C)C,9.17% (inactive)
16,c1ccc2oc(N3CCN(Cc4ccc(C5CCCO5)s4)CC3)nc2c1 (stereo not drawn),90.8% (active)
17,CC1CCCCC1NC(=O)Cn1ccc(C(F)(F)F)n1 (stereo not drawn),94.9% (active)
18,O=C(NCc1ccncc1)c1ccc(-c2ccc(C3CCCCC3)cc2)s1,8.46% (inactive)
19,COc1cc(OC)nc(Nc2nc(C(N)Cc3ccc(Cl)cc3)cs2)n1 (stereo not drawn),93.6% (active)
20,CC(=NNC(=S)NC(C)C)c1cccs1,104% (active)
21,Cc1ccc(CSc2nc(CC(=O)NCc3ccco3)cs2)cc1,90.2% (active)
22,O=C1CCCCC1Sc1nnnn1-c1ccc(O)cc1 (stereo not drawn),41% (inactive)
23,O=c1c(Cl)c(Oc2ccccc2)cnn1Cc1ccccc1,24.6% (inactive)
24,O=c1c(Cl)c(NCC2CCC2)cnn1-c1ccc(Cl)cc1,58% (active)
25,Cc1ccccc1Cn1c(C)c(C(=O)NCc2ccccc2C(F)(F)F)sc1=O,65.1% (active)
26,O=C(Nc1ccccc1)C1CSCN1S(=O)(=O)c1ccc(Cl)cc1C(F)(F)F (stereo not drawn),-4.72% (inactive)
27,O=C(CCl)N1CCN(c2cccc(Cl)c2)CC1,79.1% (active)

row,Structure (SMILES),inhibition
1,Cc1ccc(SCCCCN2C(=O)NC(C)(C)C2=O)cc1,-48.6% (inactive)
2,CC(C)CN(CC(=O)Nc1nc(CC(=O)NCc2ccc(F)cc2)cs1)C(=O)c1ccc(Cl)cc1,-3.41% (inactive)
3,Cc1nc(C)c(Cc2ccccc2Cl)c(N2CCN(C(=O)c3cccc(Br)c3)CC2)n1,29.3% (inactive)
4,COc1ccc(C=Nn2c(-c3ccc(Cl)cc3)csc2=N)cc1,60.1% (active)
5,CCN1C(=Cc2cc(C)[n+](C3CCCCC3)c(C)c2)Sc2ccccc21,-19.4% (inactive)
6,O=C1NC(=S)SC1=Cc1c(F)cccc1F,74.2% (active)
7,CC(C)(C)c1ccccc1NS(=O)(=O)c1ccc(Cl)s1,23.7% (inactive)
8,O=C(c1c(F)cccc1Cl)N1CCC(c2nc(-c3ccc(F)c(F)c3)no2)CC1,88.5% (active)
9,CC1=CC(=NNc2ccc(S(N)(=O)=O)cc2[N+](=O)[O-])CC(C)(C)C1,-10.6% (inactive)
10,Cc1ccc(C(=O)O)cc1OCc1csc(Br)c1,7.03% (inactive)
11,O=S(=O)(Nc1ccc(N2CCCC2)c(F)c1)c1cc(F)cc(F)c1,56.4% (active)
12,Cc1nc(-n2nc(C3CC3)cc2NC(=O)c2ccc(F)cc2)[nH]c(=O)c1C,101% (active)
13,OCC1(Cc2ccccc2)CCCN(Cc2ccc(-c3ccco3)cc2)C1 (stereo not drawn),inactive
14,CC(NC(=O)NCCc1ccc(F)cc1)c1ccccc1Br (stereo not drawn),31.6% (inactive)
15,O=C1OC(c2ccc(Cl)cc2)=NC1=Cc1ccc2c(c1)OCO2,15.6% (inactive)
16,Nc1ccc2oc(=O)ccc2c1,77.1% (active)
17,CCCc1cc(=O)[nH]c(-n2nc(C)cc2NC(=O)c2cccc(Cl)c2)n1,101% (active)
18,CCN(CC)c1n[nH]c(-c2cccc(Cl)c2)n1,-6.42% (inactive)
19,CCc1ccccc1NS(=O)(=O)c1cc(Cl)cnc1N,1.41% (inactive)
20,COc1ccc(C(CC(=O)c2cccs2)Sc2ccccc2NC(C)=O)cc1 (stereo not drawn),53.2% (active)
21,CC(C)CCNC(=O)Cc1csc(SCc2ccc(Cl)cc2)n1,68.8% (active)
22,O=C(NCCc1ccc(Cl)cc1)N1CCN(c2ccccc2)CC1,13.3% (inactive)
23,Cc1ccc(CSc2nc(CC(=O)NCCC(C)C)cs2)cc1,5.27% (inactive)
24,CC(C)(C)c1ccc(-c2ccnc3nc(N4CCN(C(=O)c5ccc([N+](=O)[O-])o5)CC4)nn23)cc1,74.3% (active)
25,NC(=O)c1cc2c(cc1-c1cccc(C(F)(F)F)c1)OCO2,22.9% (inactive)
26,CN(C)c1cccc(Nc2nccc3c2cc(-c2ccsc2)n3C)c1,63.8% (active)
